Only some compounds are listed: those with a hit (about 1.8% of all), similar ones and a draw of the others.
Mcl1-Bid inh: disrupts binding of human Mcl-1 to Bid peptide; Q07820; TR-FRET Mcl-1/Bid-Dy647 peptide binding, 1536-well; inhibition, % at 21.7 µM; actives 0.97% (n = 220,000); AID 1021;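 active = compounds that cut the binding signal by more than half at the single screening dose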;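 also: His-tagged Mcl-1 with europium anti-His antibody binding Bid BH3 peptide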
Mcl-1 Bim block: inhibitors of Bim-Mcl-1 interaction, human; Bead-based flow cytometry, Bim peptide-Mcl-1 binding; Q07820; actives 0.1% (n = 190,000); inhibition, % at 10 µM; in the data active = inhibition above about 40%
TLR4 MyD88 comp: inhibitors of human TLR4-MyD88 binding | O00206+Q99836 | HeLa CL3-4 TLR4/MyD88 BLA complementation, FRET ratio | inhibition, % at 8.4 µM | actives 0.18% (n = 200,000); in the data active = inhibition above about 25%
Mcl1-Noxa inh: disrupts binding of human Mcl-1 to Noxa peptide; actives 1.5% (n = 220,000); Q07820; inhibition, % at 21.7 µM; TR-FRET Mcl-1/Noxa peptide binding, 2 h;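 active = compounds that cut the protein-peptide binding signal by more than 50% relative to plate controls in a single-dose test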;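 also: His-tagged Mcl-1 with rhodamine Noxa BH3 peptide and terbium anti-His antibody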
NOD2-RIPK2 inh: NOD2-RIPK2 protein interaction inhibition | CHO BLA complementation NOD2-RIPK2, CCF4 ratio | inhibition, % at 4.98 µM | actives 0.38% (n = 360,000) | AID 624267; in the data active = inhibition above about 21%
TLR9-MyD88 inh: inhibitors of human TLR9-MyD88 binding; AID 504734; CHO BLA complementation TLR9-MyD88, CCF4 FRET ratio; actives 0.21% (n = 340,000); inhibition, % at 4.98 µM; Q9NR96+Q99836;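 active = inhibition above the mean over all tested compounds plus 3 SD, cut at about 21% in these data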
TLR9-MyD88 conf: TLR9-MyD88 interaction inhibition, confirmation. shares compounds with TLR9-MyD88 inh. CHO TLR9/MyD88 BLA complementation, CCF4 FRET ratio. inhibition, % at 4.98 µM. actives 51% (n = 680);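 active = mean inhibition across three repeats above about 21% taken from the earlier screen, limit read from the data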;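 also: blue over green emission ratio reports constitutive TLR9 MyD88 association via BLA complementation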
Target sequence (Q9NR96 whole entry, looked up): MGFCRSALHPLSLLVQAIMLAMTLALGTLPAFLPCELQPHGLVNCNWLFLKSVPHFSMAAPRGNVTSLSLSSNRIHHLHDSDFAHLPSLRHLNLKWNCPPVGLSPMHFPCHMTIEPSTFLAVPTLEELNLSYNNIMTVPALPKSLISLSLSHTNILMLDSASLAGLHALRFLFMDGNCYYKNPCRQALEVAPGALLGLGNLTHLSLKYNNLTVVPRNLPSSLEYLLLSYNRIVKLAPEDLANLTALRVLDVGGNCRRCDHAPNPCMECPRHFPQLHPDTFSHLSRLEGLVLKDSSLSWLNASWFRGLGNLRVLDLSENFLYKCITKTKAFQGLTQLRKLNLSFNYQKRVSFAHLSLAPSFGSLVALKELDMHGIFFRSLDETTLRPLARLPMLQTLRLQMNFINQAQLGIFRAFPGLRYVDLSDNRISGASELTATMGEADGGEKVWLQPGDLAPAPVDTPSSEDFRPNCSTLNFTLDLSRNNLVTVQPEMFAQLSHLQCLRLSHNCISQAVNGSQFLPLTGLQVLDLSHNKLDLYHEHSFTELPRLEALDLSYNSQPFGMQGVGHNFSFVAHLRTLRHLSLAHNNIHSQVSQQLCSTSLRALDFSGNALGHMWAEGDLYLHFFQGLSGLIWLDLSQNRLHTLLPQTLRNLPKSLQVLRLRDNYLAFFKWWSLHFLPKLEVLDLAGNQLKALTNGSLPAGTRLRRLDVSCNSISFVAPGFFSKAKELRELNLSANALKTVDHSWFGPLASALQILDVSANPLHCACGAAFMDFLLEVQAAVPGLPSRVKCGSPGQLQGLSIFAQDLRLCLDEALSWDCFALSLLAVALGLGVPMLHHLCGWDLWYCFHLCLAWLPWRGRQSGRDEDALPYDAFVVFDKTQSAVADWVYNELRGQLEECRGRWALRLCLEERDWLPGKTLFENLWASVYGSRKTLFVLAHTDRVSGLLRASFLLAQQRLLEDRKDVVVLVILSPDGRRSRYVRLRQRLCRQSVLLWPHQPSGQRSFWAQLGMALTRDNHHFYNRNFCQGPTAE
BLA counter-1: counter-screen for TLR9-MyD88 inhibitors: non-selective beta-lactamase inhibitors | CHO-BLA cells, CCF4 FRET ratio, BLA reporter | inhibition, % at 4.98 µM | shares compounds with TLR9-MyD88 inh | actives 7% (n = 680);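 active = mean inhibition above a 50% cutoff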;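 also: counterscreen of TLR9-MyD88 hits on CMV-driven BLA in CHO-K1 cells; higher means less blue over green ratio so more BLA blockade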
TLR9 CHO cytotox: CHO cell toxicity counter-screen for TLR9-MyD88 inhibitors. shares compounds with TLR9-MyD88 inh. TLR9-MyD88 CHO cells cytotoxicity, luminescence. inhibition, % at 4.98 µM. actives 39% (n = 680). AID 588336; in the data active = inhibition above about 11%
NOD2 RIPK2 conf: NOD2-RIPK2 interaction inhibition confirmed; shares compounds with NOD2-RIPK2 inh; CHO cells, NOD2-RIPK2 BLA complementation, CCF4 FRET; inhibition, % at 4.98 µM; actives 70% (n = 1,200); AID 624370;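 active = mean inhibition across replicates above a set limit taken from the earlier primary screen, cut at about 21% in these data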
BLA counter-2: counter-screen for NOD2-RIPK2 interaction inhibitors: BLA reporter; CHO BLA reporter, CCF4 FRET ratio, counterscreen; inhibition, % at 4.98 µM; shares compounds with NOD2-RIPK2 inh; actives 57% (n = 1,200);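 active = mean inhibition above the low-control mean inhibition plus three low-control SD, cut at about 11% in these data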
Hits are given with their value; i = inactive; nt = not tested or not shown; ! = not active in a repeat.

SMILES	Mcl1-Bid inh	Mcl-1 Bim block	TLR4 MyD88 comp	Mcl1-Noxa inh	NOD2-RIPK2 inh	TLR9-MyD88 inh	TLR9-MyD88 conf	BLA counter-1	TLR9 CHO cytotox	others
NC(=O)/C(=N\OC(=O)c1ccco1)c1nc(-c2ccc(Br)cc2)cs1	i	i	i	i	21	36	i	i	i	NOD2 RIPK2 conf=43;BLA counter-2=22
Nc1nnnn1/N=C/c1cc(Cl)cc(Cl)c1O	nt	nt	nt	nt	i	23	24	i	i
O=c1c(O)c(-c2cccs2)oc2ccccc12	i	i	i	i	29	21	i	i	i	NOD2 RIPK2 conf=41;BLA counter-2=38
Cc1ccc(S(=O)(=O)CC(=O)NCc2ccc(Cl)cc2)cc1	nt	nt	nt	nt	i	i	nt	nt	nt
C/C(Cl)=C\Cn1c(O)c(N=O)c2ccccc21	i	i	i	i	i	21	i	i	i
CCn1c(CCNC(=O)c2ccc(OC)cc2)nnc1SCc1ccc(Cl)c(Cl)c1	i	i	i	i	i	i	nt	nt	nt
O=C(CN1C(=O)/C(=C/c2ccccc2)SC1=S)NC1CCS(=O)(=O)C1 (stereo not drawn)	nt	nt	nt	nt	i	21	i	i	i
Cc1ccc(C2=CC(c3ccccc3)n3ncnc3N2)cc1 (stereo not drawn)	nt	nt	nt	nt	52	41	i	i	i	NOD2 RIPK2 conf=i;BLA counter-2=21
O=[N+]([O-])c1cnc(Sc2ccncn2)s1	i	nt	nt	i	80	31	46	i	99
O=C(NCCc1ccccc1)C(=O)c1c[nH]c2ccccc12	nt	nt	nt	nt	i	i	nt	nt	nt
Cc1ccc(Cn2c(O)c(N=O)c3ccccc32)cc1	i	i	i	i	i	24	i	i	i
Cc1ccc2c(c1)c(N=O)c(O)n2Cc1ccc(Cl)cc1	i	i	i	i	i	i	nt	nt	nt
Cc1ccc2c(c1)C1(C(=O)N2)N2CCCC2C(C(=O)c2ccc3ccccc3c2)C12C(=O)Nc1ccccc12 (stereo not drawn)	i	nt	nt	i	i	i	nt	nt	nt
Nc1nnnn1/N=C/c1cc(Cl)ccc1O	nt	nt	nt	nt	i	28	i	i	i
O=C(NC1CCCC1)C1c2ccccc2OCC(=O)N1C1CC1 (stereo not drawn)	nt	nt	nt	nt	i	nt	nt	nt	nt
COc1ccc(Cn2c(O)c(/C=N/NC(=O)c3cccnc3)c3ccccc3c2=O)cc1	i	i	i	i	i	26	i	i	i
CCn1cc(/C=C(\NC(=O)c2ccccc2)C(=O)NCCN2CCOCC2)c2ccccc21	nt	nt	nt	nt	i	i	nt	nt	nt
CCCCNC(=O)COC(=O)c1c2c(nc3ccccc13)/C(=C\c1cccs1)CC2	nt	nt	nt	nt	55	45	47	56	i	NOD2 RIPK2 conf=66;BLA counter-2=76
CN(C)c1ccc(C(=O)N2CCNC(=O)C2CC(=O)Nc2ccc(F)cc2)cc1 (stereo not drawn)	nt	nt	nt	nt	i	i	nt	nt	nt
O=C1C2C3C=CC(CC3)C2C(=O)N1c1ccccc1 (stereo not drawn)	nt	nt	nt	nt	i	i	nt	nt	nt
COc1ccc(C(=O)C2CC2c2ccc3c(c2)OCO3)cc1 (stereo not drawn)	i	i	i	i	i	i	nt	nt	nt
Cc1oc(-c2cc(F)ccc2F)nc1CN1CCN(c2cnccn2)CC1	i	i	i	i	i	22	i	i	i
CCN(C(=O)N(CC)c1ccccc1)c1ccccc1	nt	nt	nt	nt	i	i	nt	nt	nt
O=Nc1c(O)n(Cc2ccc(Cl)cc2Cl)c2ccccc12	i	i	i	i	i	33	23	i	i
Cc1ccc(C2C=C(c3ccc4c(c3)OCO4)Nc3ncnn32)cc1 (stereo not drawn)	i	i	i	i	42	31	i	i	i	NOD2 RIPK2 conf=34;BLA counter-2=42
SMILES	Mcl1-Bid inh	Mcl-1 Bim block	TLR4 MyD88 comp	Mcl1-Noxa inh	NOD2-RIPK2 inh	TLR9-MyD88 inh	TLR9-MyD88 conf	BLA counter-1	TLR9 CHO cytotox	others
C1=C(c2ccccc2)Nc2ncnn2C1c1ccccc1 (stereo not drawn)	nt	nt	nt	nt	35	25	i	i	i	NOD2 RIPK2 conf=i;BLA counter-2=i
CC1=Nc2ccc(C)cc2/C1=C/c1c(N)n2oc(C)cc2nc1=O	i	i	i	i	55	21!	i	i	i	NOD2 RIPK2 conf=42;BLA counter-2=29
CCOC(=O)N1C(=O)NC(=O)C1c1ccc(OC)cc1 (stereo not drawn)	nt	nt	nt	nt	i	i	nt	nt	nt
CCN(C(=O)COC(=O)c1cccc(S(=O)(=O)NCc2ccccc2)c1)c1ccccc1	nt	nt	nt	nt	i	22	i	i	i
COc1ccc(N2CCN(C(=O)CSc3ccccc3)CC2)cc1	i	i	i	i	i	i	nt	nt	nt
COc1ccc(CN2CCC(CNC(=O)NC3CCCCC3)CC2)cc1	i	i	i	i	i	22	i	i	i
CC(C)(C)C(=O)NC(=S)NNC(=O)c1sc2ccccc2c1Cl	i	i	i	i	i	30	i	i	47
N#C/C(C(N)=O)=C1/SC=C(c2ccccc2)N1c1ccccc1	i	nt	nt	i	i	nt	nt	nt	nt
CS(=O)(=O)c1ncc(Cl)c(C(=O)Nc2ccc(N3CCOCC3)cc2)n1	i	i	i	i	47	43	47	i	95
COc1ccccc1C(=O)Nc1onc(C)c1C#N	i	i	i	i	i	22	i	i	i
Nc1cccc2c1C(=O)N(C(=O)c1cccc(S(=O)(=O)N3CCCCCC3)c1)C2=O	i	i	i	i	28	25	i	i	i	NOD2 RIPK2 conf=33;BLA counter-2=38
Fc1ccc(Br)cc1C1C=C(c2ccc(Br)cc2)Nc2ncnn21 (stereo not drawn)	i	i	i	i	43	21	i	i	i	NOD2 RIPK2 conf=i;BLA counter-2=i
CS(=O)(=O)c1ncc(Cl)c(C(=O)Nc2ccc(OC(F)F)cc2)n1	nt	nt	nt	nt	73	42	45	i	97
Cc1c(C(=O)N2CCCC2)c(S(=O)(=O)Nc2ccccc2)c(C)n1C	nt	nt	nt	nt	i	i	nt	nt	nt
O=C(COC(=O)c1ccc2c(c1[N+](=O)[O-])C(=O)c1ccccc1C2=O)NC1CC1	i	i	i	i	i	25	i	i	19
Cc1c(Cl)cccc1NC(=O)NCc1cccnc1	nt	nt	nt	nt	i	i	nt	nt	nt
COc1cccc(C2=CC(c3ccc(OC)c(OC)c3OC)n3nnnc3N2)c1 (stereo not drawn)	i	i	i	i	i	22	i	i	i
